A short description of assay [1]: qHTS assay to identify small molecule antagonists of the vitamin D receptor (VDR) signaling pathway - cell viability counter screen (AID 743225). Further: nearly all actives have a fitted effect of over 50% in size. Summed up: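 Read-out: CellTiter-Glo luminescence measured 30 min after reagent addition at room temperature. Cells were VDR-bla HEK 293T exposed 16 h at 37C, 5% CO2, to compound with 3 nM final calcitriol agonist.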
A general note: qHTS replaces the single test concentration by a dilution series.

Assay [2] can be described thus: qHTS assay to identify small molecule agonists of the NFkB signaling pathway - cell viability counter screen (AID 1159515; calls by dose curve; further: series mostly up to about 61 µM; nearly all actives have a fitted effect of over 55% in size). Summed up: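 NFkB-bla ME-180 cells, 2,000/well, were plated overnight at 37 C, 5% CO2, then exposed to compounds in DMSO for 5 hr. After the bla FRET read, CellTiter-Glo was added to the same wells; luminescence was read after 30 min at room temperature.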

Assay [3] is described as follows: qHTS assay to identify small molecule agonists of the endoplasmic reticulum stress response signaling pathway (AID 1159516; active means well fitted activation curve with a large enough effect in the signal ratio in the repeat runs, not every such curve was filed as active; the % refers to the signal ratio). Summed up:
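CellSensor ESRE-bla HeLa cells, carrying a beta-lactamase reporter driven by the ER stress response element, were plated overnight and exposed to compounds for 5 hr at 37 C. Reporter activity was read as FRET substrate fluorescence after 2 hr at room temperature.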

The nature of assay [4]: qHTS assay to identify small molecule antagonists of the retinoid-related orphan receptor gamma (ROR-gamma) signaling pathway - cell viability counter screen (AID 1159520). Further: nearly all actives have a fitted effect of over 50% in size. Summed up: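 Cytotoxicity was read from cellular ATP (CellTiter-Glo luminescence) after 16 hr at 37 C with 1 uM doxycycline induction. The inducer was added 2 hr after compound transfer to Tet-on ROR gamma CHO cells.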

In assay [5] the target is Nuclear receptor ROR-gamma (Homo sapiens) (UniProt P51449). Nature of the assay: qHTS assay to identify small molecule antagonists of the retinoid-related orphan receptor gamma (ROR-gamma) signaling pathway (AID 1159521;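 further: CHO cells with doxycycline inducible ROR-gamma driving an RORE luciferase reporter; top concentration of the series differs between compounds; nearly all actives have a fitted effect of over 50% in size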). Summed up: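 CHO Tet-on RORγ, RORE-luc reporter. Cpd 2 h pre-incubation, then dox hyclate 1 uM final, 16 h, 37 C/5% CO2. ONE-Glo luminescence; decrease = antagonist.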

Assay [6] in a line: qHTS assay to identify small molecule agonists of the AP-1 signaling pathway - cell viability counter screen (AID 1159525; calls by dose curve; further: nearly all actives have a fitted effect of over 55% in size). Summed up:
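Luminescent ATP readout (Cell Titer Glo, 30 min RT), normalised to DMSO and tetra n-octyl ammonium bromide controls. Cells were ME-180 AP-1-bla in 0.5% dialyzed FBS Opti-MEM, with a 5 h, 37 °C compound exposure.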

Assay [7] is described as follows: qHTS assay to identify small molecule agonists of the AP-1 signaling pathway (AID 1159526; calls by dose curve).
Assay [8] concerns the target Retinoic acid receptor RXR-alpha (Homo sapiens) (UniProt P19793). Nature of the assay: qHTS assay to identify small molecule agonists of the RXR signaling pathway (AID 1159527; calls by dose curve; further: nearly all actives have a fitted effect of over 35% in size). Summed up:
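Read-out: beta-lactamase FRET ratio (405 nm excitation, 460 and 530 nm emission) after 2 hr substrate loading at room temperature. Cells were RXR-alpha-UAS-bla HEK 293T treated with compounds for 16 hr in 2% charcoal-stripped FBS medium.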

Assay [9] in a line: qHTS assay to identify small molecule agonists of the RXR signaling pathway - cell viability counter screen (AID 1159529). Further: nearly all actives have a fitted effect of over 50% in size. Further: potency means the concentration at half of the fitted maximal effect. Summed up: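 HEK 293T RXRa-bla cells, 2% CS-FBS; 5 h settle; cpd 16 h 37 C, 5% CO2; CellTiter-Glo 30 min RT, luminescence. Tetraoctyl ammonium bromide as positive control.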
Assay [10] can be described thus: qHTS assay to identify small molecule antagonists of the retinoid acid receptor (RAR) signaling pathway - cell viability counter screen (AID 1159551). Further: nearly all actives have a fitted effect of over 35% in size. Summed up: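 C3RL4 cells were seeded overnight at 37 C, then treated with compounds plus 1 uM (final) retinol for 6 h at 37 C. Viability was read as ATP by CellTiter-Glo luminescence after 30 min at room temperature.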

A short description of assay [11]: qHTS assay to identify small molecule antagonists of the retinoic acid receptor (RAR) signaling pathway (AID 1159552; further: nearly all actives have a fitted effect of over 50% in size). Summed up: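 Cells of the C3RL4 line were seeded, incubated overnight, then dosed with compounds in DMSO followed immediately by retinol (1 uM final). Six hours later luciferase detection reagent went in; signal was measured after 30 min at RT.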

A short description of assay [12]: qHTS assay to identify small molecule agonists of the retinoic acid receptor (RAR) signaling pathway (AID 1159553). Summed up: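 C3RL4 cells carrying a RARE luciferase reporter were plated overnight at 37 C, then exposed to compounds in DMSO for 6 hr at 37 C and 5% CO2. Luminescence was read 30 min after luciferase reagent addition at room temperature.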
The nature of assay [13]: qHTS assay to identify small molecule antagonists of the estrogen related receptor (ERR) signaling pathway from Tox21 library - cell viability counter screen (AID 1224834). Further: nearly all actives have a fitted effect of over 30% in size. Summed up: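 ERR reporter cells were plated 6 h before compound addition, then exposed to test compounds in DMSO for 17.5 h at 37 C. Viability was read as CellTiter-Fluor fluorescence after a 30-minute incubation at 37 C.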

Assay [14] concerns the target Luciferin 4-monooxygenase (Photinus pyralis) (UniProt P08659). Nature of the assay: qHTS assay to identify small molecule inhibitors of firefly luciferase (AID 1224835). Further: series mostly up to about 120 µM; nearly all actives have a fitted effect of over 25% in size. Summed up: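 Inhibition of purified Photinus luciferase is measured by luminescence. Substrate levels (D-luciferin, ATP) sit at their KM values. Each compound is tested in a concentration series.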

Assay [15] in a line: qHTS assay to identify small molecule agonists of the constitutive androstane receptor (CAR) signaling pathway - cell viability counter screen (AID 1224836). Further: series mostly up to about 92 µM; nearly all actives have a fitted effect of over 45% in size. Summed up: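 HepG2-CYP2B6-hCAR, 2500 cells/well, 4 h pre-incubation; cpd 15 conc + PK11195 0.75 uM final; 23 h, 37 C/5% CO2; CellTiter-Fluor, fluorescence.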
Assay [16] is described as follows: qHTS assay to identify small molecule antagonists of the constitutive androstane receptor (CAR) signaling pathway - cell viability counter screen (AID 1224837). Further: series mostly up to about 92 µM; nearly all actives have a fitted effect of over 45% in size. Summed up:
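HepG2 cells stably expressing hCAR and a CYP2B6-2.2kb reporter were plated and pre-incubated 4 hr at 37 C/5% CO2, then given compounds at 15 concentrations plus 50 nM CITCO (final). After 23 hr, viability was read by CellTiter-Fluor fluorescence.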

The target in assay [17] is Nuclear receptor subfamily 1 group I member 3 (Homo sapiens) (UniProt Q14994). The assay is described as follows: qHTS assay to identify small molecule agonists of the constitutive androstane receptor (CAR) signaling pathway (AID 1224839). Further: series mostly up to about 92 µM; nearly all actives have a fitted effect of over 15% in size. Summed up:
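HepG2-CYP2B6-hCAR cells, 2500/well, 4 h pre-incubation; compounds 15 conc.; PK11195 0.75 uM final; 24 h, 37 C/5% CO2; ONE-Glo luciferase read.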

A short description of assay [18]: qHTS assay to identify small molecule antagonists of the estrogen related receptor signaling pathway with the pleiotropic PPARgamma coactivator (PGC) from Tox21 10K library - cell viability counter screen (AID 1224840; active means well fitted cell-killing curve with a large enough effect in the repeat runs, not every such curve was filed as active; further: nearly all actives have a fitted effect of over 40% in size). Summed up: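 PGC/ERR cells were seeded at 2,000 cells/well and left 6 hours at 37 C/5% CO2 before pin-tool addition of compounds in DMSO. After 17.5 hours at 37 C, CellTiter-Fluor was added and fluorescence read 30 minutes later.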

In assay [19] the target is Nuclear receptor subfamily 1 group I member 3 (Homo sapiens) (UniProt Q14994). The assay is described as follows: qHTS assay to identify small molecule antagonists of the constitutive androstane receptor (CAR) signaling pathway (AID 1224838). Further: nearly all actives have a fitted effect of over 40% in size. Summed up: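 HepG2 cells stably co-transfected with hCAR and a CYP2B6-2.2kb luciferase reporter were seeded 4 h before compound addition at 15 concentrations. Cells were stimulated with 50 nM CITCO (final) for 24 h at 37 C; luciferase luminescence was then read.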

Assay [20] can be described thus: qHTS assay to identify small molecule agonists of the endoplasmic reticulum stress response signaling pathway - cell viability counter screen (AID 1159517; calls by dose curve). Summed up: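 HeLa cells carrying an ESRE-driven beta-lactamase reporter receive compound for 5 hr at 37 C. Cell viability is then gauged with CellTiter-Glo by luminescence, 30 min at room temperature.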

Records with an inconclusive call do not appear. Unmarked numbers belong to inactive results. The source made the active and inactive calls. Unless noted, the call rests on the fitted dose curve; in most records, active means well fitted curve in the direction sought with a large enough effect in the repeat runs; inconclusive means weak or mixed curves; inactive means no such curve, though single readings can be large; an effect the other way counts as inactive or inconclusive.

Luciferin 4-monooxygenase (Photinus pyralis), sequence (P08659 whole entry, looked up): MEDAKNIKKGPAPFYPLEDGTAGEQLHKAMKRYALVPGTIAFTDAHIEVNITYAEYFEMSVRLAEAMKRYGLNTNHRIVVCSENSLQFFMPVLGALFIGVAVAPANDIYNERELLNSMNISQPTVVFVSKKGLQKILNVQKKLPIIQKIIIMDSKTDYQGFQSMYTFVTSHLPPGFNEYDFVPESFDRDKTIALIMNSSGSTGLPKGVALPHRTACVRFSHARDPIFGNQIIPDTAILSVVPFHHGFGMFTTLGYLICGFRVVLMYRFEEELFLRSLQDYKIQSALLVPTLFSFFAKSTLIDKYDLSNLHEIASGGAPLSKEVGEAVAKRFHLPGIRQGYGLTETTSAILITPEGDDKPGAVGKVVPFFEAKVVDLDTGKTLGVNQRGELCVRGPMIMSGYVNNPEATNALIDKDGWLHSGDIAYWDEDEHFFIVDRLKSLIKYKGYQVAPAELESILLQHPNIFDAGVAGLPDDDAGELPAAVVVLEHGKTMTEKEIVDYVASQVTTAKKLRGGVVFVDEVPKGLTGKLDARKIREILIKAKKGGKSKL
Nuclear receptor subfamily 1 group I member 3 (Homo sapiens), sequence (Q14994 whole entry, looked up): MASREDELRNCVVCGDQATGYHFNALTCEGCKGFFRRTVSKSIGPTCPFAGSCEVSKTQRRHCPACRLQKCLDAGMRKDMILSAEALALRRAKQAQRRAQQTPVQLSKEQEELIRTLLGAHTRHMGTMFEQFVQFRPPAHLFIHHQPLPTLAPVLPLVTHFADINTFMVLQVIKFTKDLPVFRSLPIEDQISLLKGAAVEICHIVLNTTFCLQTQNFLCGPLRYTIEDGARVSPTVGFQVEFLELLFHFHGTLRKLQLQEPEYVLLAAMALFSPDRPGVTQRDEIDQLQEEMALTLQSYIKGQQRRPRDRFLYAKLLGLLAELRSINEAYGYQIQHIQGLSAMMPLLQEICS
Retinoic acid receptor RXR-alpha (Homo sapiens), sequence (P19793 whole entry, looked up): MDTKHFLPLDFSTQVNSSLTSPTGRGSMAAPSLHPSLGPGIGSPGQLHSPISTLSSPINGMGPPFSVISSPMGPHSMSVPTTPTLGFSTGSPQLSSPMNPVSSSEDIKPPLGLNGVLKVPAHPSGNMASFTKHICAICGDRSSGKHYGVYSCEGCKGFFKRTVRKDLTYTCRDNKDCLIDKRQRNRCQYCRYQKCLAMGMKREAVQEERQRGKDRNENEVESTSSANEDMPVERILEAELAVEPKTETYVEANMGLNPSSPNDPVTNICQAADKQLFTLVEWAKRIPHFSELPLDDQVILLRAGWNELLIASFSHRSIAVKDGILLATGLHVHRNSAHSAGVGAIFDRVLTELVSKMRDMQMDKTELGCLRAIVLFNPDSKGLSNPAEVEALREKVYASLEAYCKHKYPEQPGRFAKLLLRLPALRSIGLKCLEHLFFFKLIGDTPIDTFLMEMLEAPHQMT

For the molecule `C=CCN1CCc2nc(N)sc2CC1`, the outcome in [1], in [2], in [4], in assay [5], in assay [6] and in assay [10] was inactive. The molecule was called inactive in assay [11], in assay [13], in [15], in assay [16] and in assay [18]. For the same molecule, the Potency entry in [3], in [7], in [8], in assay [9], in [12] and in assay [14] was “inactive” each time. Further, the Potency result in assay [17] is “inactive”.
As to `COCCCOc1cc(C[C@@H](C[C@H](N)[C@@H](O)C[C@H](C(=O)NCC(C)(C)C(N)=O)C(C)C)C(C)C)ccc1OC`, the call in assay [2], in assay [4], in assay [5], in assay [6], in [10] and in assay [11] was inactive. Besides, the call in assay [15], in [16] and in assay [18] was inactive. Moreover, the Potency entry in assay [3], in [7], in [8], in [9], in [12] and in assay [14] was “inactive” in each case.
As to `COc1cnc(NS(=O)(=O)c2ccc(N)cc2)nc1`, the result in [1], in assay [2], in assay [4], in assay [5], in [6] and in assay [10] was inactive. Besides, the molecule was called inactive in assay [11], in [13], in assay [15] and in [16]. Besides, the Potency result in assay [3], in assay [7], in [8], in assay [9], in assay [12] and in [14] was “inactive” each time. In assay [17], the Potency result is “inactive”.
For the molecule `CCN1CCN(C(=O)N[C@@H](C(=O)N[C@@H]2C(=O)N3[C@@H]2SC(C)(C)[C@H]3C(=O)O)c2ccccc2)C(=O)C1=O`, the outcome in assay [1], in assay [2], in [4], in [5], in assay [6] and in assay [10] was inactive. For the same molecule, the molecule was classed as inactive in assay [13], in assay [15], in assay [16] and in [18]. Further, the Potency entry in assay [3], in assay [7], in assay [8], in [9], in assay [12] and in assay [14] was “inactive” each time.
As for `O=C(CCBr)N1CCN(C(=O)CCBr)CC1`, the molecule was classed as inactive in assay [1], in [2], in [4], in [5], in [6] and in assay [10]. Moreover, the result in assay [13], in assay [15], in [16] and in assay [18] was inactive. Further, the Potency result in assay [3], in [7], in [8], in assay [9], in assay [12] and in [14] was “inactive” each time.
`C[C@H]1COc2c(C3(N)CC3)c(F)cc3c(=O)c(C(=O)O)cn1c23`: the call in assay [1], in assay [2], in assay [4], in assay [5], in [6] and in [10] was inactive. The molecule was called inactive in assay [11], in [13], in assay [15], in assay [16], in assay [19] and in [18]. In addition, the Potency entry in assay [3], in [7], in assay [8], in assay [9], in assay [12] and in assay [14] was “inactive” throughout. In addition, the Potency entry in assay [17] was “inactive”.
`CCCCCC(=O)CC`: the outcome in assay [1], in assay [2], in assay [20], in [4], in [5] and in assay [6] was inactive. The outcome in [10], in assay [13], in assay [15], in assay [16], in assay [19] and in [18] was inactive. Further, the Potency entry in assay [3], in [7], in assay [8], in [14] and in [17] was “inactive” throughout.
On to `CCCCCCCCS(=O)(=O)O`, for which the call in assay [1], in [2], in assay [4], in assay [5], in assay [6] and in [10] was inactive. The molecule was called inactive in assay [11], in assay [15], in [16], in [19] and in [18]. For the same molecule, the Potency entry in assay [3], in assay [7], in assay [8], in [9], in assay [12] and in [14] was “inactive” each time. For the same molecule, the Potency result in [17] is “inactive”.
For `CC(C)OCCO`, the call in [1], in assay [2], in assay [4], in assay [5], in assay [6] and in [10] was inactive. Besides, the call in assay [11], in [15], in assay [16], in assay [19] and in assay [18] was inactive. The Potency result in [3], in [7], in assay [8], in assay [9], in [12] and in assay [14] was “inactive” throughout. In assay [17], the Potency entry was “inactive”.
Turning to `CC(C)(C)NCC(O)COc1cccc2c1CCC(=O)N2` (centres undefined), the result in [1], in [2], in assay [4], in assay [5], in assay [6] and in assay [10] was inactive. In addition, the call in [11], in [13], in assay [15], in [16] and in assay [18] was inactive. Further, the Potency entry in assay [3], in [7], in assay [8], in assay [12], in assay [14] and in assay [17] was “inactive” in each case.
Regarding `O=S(=O)(O)CC(O)CCl` (centres undefined), the outcome in assay [1], in [2], in [4], in assay [5], in assay [6] and in assay [10] was inactive. The molecule was called inactive in assay [11], in assay [13], in assay [15], in assay [16], in [19] and in assay [18]. Moreover, the Potency entry in assay [3], in [7], in assay [8], in assay [9], in assay [12] and in [14] was “inactive” each time. Moreover, the Potency entry in assay [17] was “inactive”.
In the case of `Cc1ccc(O)c([N+](=O)[O-])c1`, the molecule was classed as inactive in assay [1], in assay [20], in assay [4], in assay [5], in [6] and in assay [10]. The call in [11], in assay [13], in [15], in [16], in assay [19] and in assay [18] was inactive. Further, the Potency result in [3], in assay [7], in [8], in [12], in [14] and in [17] was “inactive” each time. For the same molecule, in assay [9], the Potency is 24.8 µM (active).

The values are drawn from PubChem BioAssay (Tox21).
